Bioassay records (PubChem)
An excerpt weighted towards active compounds, which were near 3.4% of everything screened.
GPR151 activ = human GPR151 activation; PathHunter beta-arrestin GPR151 cells, luminescence; Q8TDV0; activation, % at 11.2 µM; 1% of 650,000 active; AID 1508602; in the data active = activation above about 4.9%
FBW7 activator = activators of human E3 ligase FBW7; normalized activity (activation), % at 26.1 µM; Q969H0; AlphaScreen FBW7–phospho-cyclin E peptide binding, activator screen; AID 1259310; 0.13% of 650,000 active; in the data active = normalized activity above about 1.9%;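 note: purified mutant Fbw7 with reduced substrate affinity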
Target sequence (Q969H0 whole entry, looked up): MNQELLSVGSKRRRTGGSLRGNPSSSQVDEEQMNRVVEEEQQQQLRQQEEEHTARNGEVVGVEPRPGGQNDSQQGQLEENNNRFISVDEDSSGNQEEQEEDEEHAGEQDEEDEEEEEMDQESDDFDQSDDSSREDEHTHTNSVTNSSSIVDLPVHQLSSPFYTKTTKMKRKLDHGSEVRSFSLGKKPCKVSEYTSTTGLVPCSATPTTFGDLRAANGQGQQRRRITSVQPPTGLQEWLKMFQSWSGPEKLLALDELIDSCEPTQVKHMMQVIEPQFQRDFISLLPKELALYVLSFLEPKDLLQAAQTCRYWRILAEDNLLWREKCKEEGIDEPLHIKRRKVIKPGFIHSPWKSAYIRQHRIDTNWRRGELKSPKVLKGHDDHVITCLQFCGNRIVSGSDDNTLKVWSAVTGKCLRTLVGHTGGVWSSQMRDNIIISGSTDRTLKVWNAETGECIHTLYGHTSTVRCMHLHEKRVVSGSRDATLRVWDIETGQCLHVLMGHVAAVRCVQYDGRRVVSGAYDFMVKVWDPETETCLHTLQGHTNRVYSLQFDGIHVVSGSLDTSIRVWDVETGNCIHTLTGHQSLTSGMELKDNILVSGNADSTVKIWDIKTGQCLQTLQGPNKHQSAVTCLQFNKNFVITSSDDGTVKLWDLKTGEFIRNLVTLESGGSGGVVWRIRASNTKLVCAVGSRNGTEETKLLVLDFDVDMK
MITF inh = inhibitors of human MITF; AlphaScreen MITF homodimerization, bead proximity signal; inhibition, % at 2.6 µM; 0.91% of 650,000 active; AID 1259374; in the data active = inhibition above about 50%
TEAD-YAP inh = TEAD-YAP interaction inhibition | HEK-TIYL cells, TEAD-Gal4/YAP UAS-luciferase luminescence | inhibition, % at 9.12 µM | 1.4% of 640,000 active | AID 1259422; in the data active = inhibition above about 32%
MITF inh conf = human MITF inhibition, confirmation | shares compounds with MITF inh | AlphaScreen MITF homodimerization, biotin/His-MITF beads | inhibition, % at 2.6 µM | 16% of 4,700 active | AID 1259372;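 active = inhibition above a cutoff derived from the DMSO control wells, cut at about 28% in these data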;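 note: inhibitors lower the bead chemiluminescence by keeping MITF from dimerizing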
AS interf DR = optically interferes with AlphaScreen signal in dose response | 6% of 480 active | shares compounds with MITF inh | IC50, µM | AlphaScreen optical interference counterscreen, cell-free; call rule not given here
AS interf ctr = optically interferes with AlphaScreen signal. shares compounds with MITF inh. LysRS AlphaScreen counterscreen, signal interference, triplicate. inhibition, % at 2.6 µM. 7.6% of 4,700 active. AID 1259376;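 active = inhibition above a cutoff derived from the DMSO control wells, cut at about 30% in these data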
Of the large screens only hits and unclear results are named; the others gave an inactive call (follow-up assays come after a bar, where shown).

COc1ccc(C(=O)Nn2c(C)nc3ccccc3c2=O)cc1	none
c1ccc(C2CCC(N3CCN(C4CCCC4)CC3)CC2)cc1 (stereo unspecified)	none
c1cc(-c2ccc3nc(-c4ccncc4)[nH]c3c2)ccn1	none
OCCNc1cc(-c2cccs2)ncn1	MITF inh 55.8 | MITF inh conf 53.0 | AS interf DR inactive | AS interf ctr inactive
COc1cccc(CN2CCN(Cc3ccc(C)cc3)CC2)c1OC	MITF inh 75.8 | MITF inh conf inactive | AS interf ctr inactive
C[C@@H]1NC(=O)[C@H]2CN(C(=O)NCc3ccccc3)CCN2C1=O	MITF inh 71.1 | MITF inh conf 74.8 | AS interf DR inactive | AS interf ctr inactive
CCOC(=O)c1c(N/N=C(\C)c2ccc(Br)cc2)n[nH]c1C	none
CCOc1ccc(CN2CCN(S(=O)(=O)c3ccc(OC)cc3)CC2)cc1	MITF inh 57 | MITF inh conf inactive | AS interf ctr inactive
CCOC(=O)c1c(C)c(C(=O)NCCc2ccc(OC)c(OC)c2)c(C)n1C	none
N#Cc1c(SCC(=O)O)nc2c(c1-c1ccco1)CCC2	MITF inh 60.2 | MITF inh conf 71.5 | AS interf DR inactive | AS interf ctr inactive
CN(NC(=O)CN1CCOCC1)c1ccccc1	MITF inh 51.4 | MITF inh conf inactive | AS interf ctr inactive
CCOC(=O)N1CCC(N2C(=O)c3ccccc3C2Nc2ccc(C(C)=O)cc2)CC1 (stereo unspecified)	none
CCCc1ccc(-c2ccc(C(=O)Oc3ccc(F)cc3)cc2)nc1	none
CCCCN1CCC(Nc2ccccc2)(C(N)=O)CC1	none
CC(C)(C)OCC(O)CN1CCN(C(=O)c2ccccc2)CC1 (stereo unspecified)	none
CCOC(=O)CCNC(C)C1COc2ccccc2O1 (stereo unspecified)	MITF inh 51 | MITF inh conf inactive | AS interf ctr inactive
Cc1nc([N+](=O)[O-])cn1Cc1nnc(N)s1	none
Cc1cc(C(=O)N/N=C/c2ccccc2O)n[nH]1	none
Brc1cc2c(cc1Br)OCCOCCOCCOCCO2	none
COc1cccc(OCc2nnc(SCC(=O)OCc3ccccc3)n2C)c1	none
O=C(Nc1ccc(S(=O)(=O)N2CCCCC2c2cccnc2)cc1)c1ccc(S(=O)(=O)N2CCCC2)cc1 (stereo unspecified)	none
O=C1CC(=O)N(Cc2ccco2)C(=S)N1	MITF inh 70 | MITF inh conf inactive | AS interf ctr 62
CCN1CCN(CC(O)COC(c2ccccc2)c2ccccc2C)CC1 (stereo unspecified)	MITF inh 88.4 | MITF inh conf inactive | AS interf ctr inactive
O=S(=O)(c1ccc2c(c1)OCCO2)N1CCN(c2cc(N3CCCC3)ncn2)CC1	MITF inh 80 | MITF inh conf inactive | AS interf ctr inactive
S=c1[nH]nc(-c2ccncc2)n1/N=C/C=C/c1ccco1	MITF inh 70 | MITF inh conf 80 | AS interf DR inactive | AS interf ctr inactive
CCN1CCN(CCOc2cccc(C(F)(F)F)c2)CC1	MITF inh 61 | MITF inh conf inactive | AS interf ctr inactive
CCN1CCN(CCOc2ccc([N+](=O)[O-])c(C)c2)CC1	MITF inh 65 | MITF inh conf inactive | AS interf ctr inactive
Cc1cc(C)c(OCCN2CCOCC2)c(Cl)c1	MITF inh 54 | MITF inh conf inactive | AS interf ctr inactive
N#CC1=c2/c(=C/c3ccco3)c(N)c(C#N)n2C(=O)C(c2ccco2)S1 (stereo unspecified)	MITF inh 68 | MITF inh conf 47 | AS interf DR inactive | AS interf ctr inactive
COc1ccccc1CNC(=O)c1cnn2c(C)c(Cc3ccc(F)cc3)c(C)nc12	none
O=[N+]([O-])c1ccc(/C=C/c2nc3ccc([N+](=O)[O-])cc3[nH]2)cc1	none
C/C(=N\OCC(O)CN1CCOCC1)C1COc2ccccc2O1 (stereo unspecified)	MITF inh 51.1 | MITF inh conf inactive | AS interf ctr inactive
OCCC1CN(Cc2ccc3ccccc3n2)CCN1Cc1ccccc1 (stereo unspecified)	none
CCN1CCN(CCCOc2cccc(C(F)(F)F)c2)CC1	MITF inh 56 | MITF inh conf inactive | AS interf ctr inactive
O=C(Cn1c(=O)oc2ccccc21)N1CCC(Cn2cnc3ccccc32)CC1	MITF inh 53 | MITF inh conf inactive | AS interf ctr inactive
O=[N+]([O-])c1cc(Oc2ccccc2)cc(Oc2ccc(Br)cc2)c1	none
CCn1cc(/C=C/c2nc(O)c([N+](=O)[O-])c(=O)[nH]2)c2ccccc21	none
O=C(NCc1ccc(F)cc1)C1CC(=O)N(c2ccc(F)cc2)C1 (stereo unspecified)	MITF inh 73 | MITF inh conf inactive | AS interf ctr inactive
O=C1N[C@@H](CC2CCCCC2)C(=O)N2CCN(C(=O)Nc3ccccc3)C[C@H]12	MITF inh 77.0 | MITF inh conf 70.3 | AS interf DR inactive | AS interf ctr inactive
CN1CCN(CCOCCOc2cccc(Br)c2)CC1	MITF inh 71.9 | MITF inh conf inactive | AS interf ctr inactive
CC1=CN2C(=N)/C(=C/c3cc(C)n(-c4ccccc4F)c3C)C(=O)N=C2S1	none
O=C(c1cccc(F)c1F)N1CCCCC1	none
COc1ccc(CN2CCN(Cc3ccco3)CC2)c(OC)c1	MITF inh 73 | MITF inh conf inactive | AS interf ctr inactive
Cc1ccc(/C=C2/SC(=Nc3cccc(C)c3)NC2=O)cc1	none
CCCc1nc2ccccc2c(NC(=O)CN(C)CCc2ccc(OC)c(OC)c2)c1CC	MITF inh 69.6 | MITF inh conf inactive | AS interf ctr inactive
COCCNc1nc2c(c(=O)n(C)c(=O)n2C)n1Cc1ccc(Br)cc1	none
CCc1cccc(OCC(=O)Nc2ccccc2C(=O)O)c1	none
CCOCCCNC(=O)CN1CC(=O)N2CCCC2C1=O (stereo unspecified)	none
CC(C)N(CCNC(=O)c1cccc(-c2ccccc2)n1)C(C)C	none
O/N=C/c1ccc(OCc2ccccc2F)cc1	none
Cc1oc(C)c(C(=O)O)c1COc1ccccc1C(=O)O	MITF inh 50.6 | MITF inh conf inactive | AS interf ctr inactive
COc1cc(CN2CCN(Cc3ccc4c(c3)OCO4)CC2)cc(Br)c1O	none
N#Cc1cc2cc3c(cc2nc1SCC(=O)Nc1ccccc1)OCCO3	none
Cc1ccc(OCCOCCN2CCN(C)CC2)c([N+](=O)[O-])c1	MITF inh 87 | MITF inh conf inactive | AS interf ctr inactive
CCOC(=O)c1sc2nc(SCC(=O)N(C)Cc3ccccc3)n(CCc3ccc(OC)c(OC)c3)c(=O)c2c1C	none
CC(=O)Nc1cc(-c2ccnc(N)n2)ccc1NC(=O)COc1cccc(C)c1	none
Cc1ccc2c(c1)N(CC(=O)NC(C)(C)C)C(=O)CO2	none
COc1ccc(-c2cc(C(F)(F)F)nc(SC3CC(=O)C4OCC3O4)n2)cc1 (stereo unspecified)	none
CCCCN(CC)C(=O)c1ccccc1Cl	none
